Measurements published in PubChem BioAssay (NCATS).
Records with an inconclusive call do not appear. Active and inactive are the calls of the source. The call rests on the fitted dose curve; in most records, active means well fitted cell-killing curve with a large enough effect; inconclusive means small, poorly fitted or top-dose-only effect, or effect the other way; inactive means no such curve, though single readings can be large or run the other way.

test: Quantitative High-Throughput drug screen in 47 multiple myeloma cell lines against the NCATS MIPE library collection: KMS27_JCRB cell viability assay (AID 1918970); conditions: KMS27 myeloma cells, CellTiter-Glo ATP viability, 48 h; series mostly up to 45.8 µM; viability (% of DMSO): at the top concentration; further: nearly all actives have a fitted effect of over 30% in size
Excerpt: PI: Beverly A. Mock Ph.D.
Laboratory of Cancer Biology and Genetics,
Center for Cancer Research, National Cancer Institute,
National Institute of Health, Bethesda, Maryland
Drug resistance and disease progression are common in multiple myeloma (MM) patients, underscoring the need for new therapeutic combinations. […] We hypothesized that effective combinations would reduce MYC expression and enhance p16 activity. […] These preclinical data identify potentially useful drug combinations for evaluation in drug-resistant MM and reveal potential mechanisms of combined drug sensitivity.
Described herein is the primary MIPE qHTS used to cherrypick compounds. Validated compounds were then further tested for potential synergistic activiy.
[1] Peat TJ, Gaikwad SM, Dubois W, Gyabaah-Kessie N, Zhang S, Gorjifard S, Phyo Z, Andres M, Hughitt VK, Simpson RM, Miller MA, Girvin AT, Taylor A, Williams D, D'Antonio N, Zhang Y, Rajagopalan A, Flietner E, Wilson K, Zhang X, Shinn P, Klumpp-Thomas C, McKnight C, Itkin Z, Chen L, Kazandijian D, Zhang J, Michalowski AM, Simmons JK, Keats J, Thomas CJ, Mock BA. Drug combinations identified by high-throughput screening promote cell cycle transition and upregulate Smad pathways in myeloma. […] Epub 2023 Jun 24. PMID: 37356470; PMCID: PMC10408729.
SEQUENCE No. (e.g., 1, 2, 3, etc.); […] (e.g., Cells, Incubation, Reagent, etc.); VALUE and DESCRIPTION.
1; Cells; 5 uL; white, solid bottom 1536-well Greiner assay plate.
2; Compounds; 23 nL; Kalypsis pin tool (Wako USA) equipped with a 1536-well pin head to transfer to the assay plates.
3; Incubation; 48 hours; 37C incubation.
4; Reagent;5uL; CellTiter Glo (Promega).
5; Detector; 425V; Luminescence; Viewlux PerkinElmer.
NOTES (numbers refer to Sequence numbers above)
1. The cell-based screening methods employed in this study were like those previously published. Briefly, the corresponding myeloma cell lines were screened in 1,536-well plates with 500 cells, 5-uL per well for inhibition of cell viability (assessed by measuring ATP levels with CellTiterGlo).
2. NCATS MIPE 4.0 library of approved and investigational drugs were added using the Kalypsis pin tool. Wells treated with DMSO only for 100% viability and media only wells for 0% viability were used as controls.
3. The assay plates were covered and incubated for 48 hours in a 37C, 5% CO2 incubator with controlled humidity.
4. After 48 hours, CellTilter-GloTM luminescent substrate mix (Promega) reagent was added to the assay plate and plates we incubated for 5 min at room temperature.
5. Signal was measured as median relative luminescence units on a ViewLux (PerkinElmer) multiplate reader.
[1] Heske CM, Davis MI, Baumgart JT, Wilson K, Gormally MV, Chen L, Zhang X, Ceribelli M, Duveau DY, Guha R, Ferrer M, Arnaldez FI, Ji J, Tran HL, Zhang Y, Mendoza A, Helman LJ, Thomas CJ. Matrix Screen Identifies Synergistic Combination of PARP Inhibitors and Nicotinamide Phosphoribosyltransferase (NAMPT) Inhibitors in Ewing Sarcoma. Clin Cancer Res. 2017 Dec 1;23(23):7301-7311. doi: 10.1158/1078-0432.CCR-17-1121. Epub 2017 Sep 12. PMID: 28899971; PMCID: PMC6636827.
Potency means the concentration at half of the fitted maximal effect.

Structure (SMILES) | Potency | viability (% of DMSO)
COc1ccc2c(c1OC)CN1CCc3cc4c(cc3C1C2)OCO4 (configuration not stated) | 20900 nM (active) | –
CN(C)CCN(C)CCc1ccc(Cl)c(Cl)c1 | – | 120% (inactive)
CNC(=O)c1ccc(N2C(=S)N(c3ccc(C#N)c(C(F)(F)F)c3)C(=O)C23CCC3)cc1F | – | 107% (inactive)
Cn1c(CCCC(=O)O)nc2cc(N(CCCl)CCCl)ccc21 | – | 151% (inactive)
CNC(=O)N1N=C(c2ccc(N)cc2)c2cc3c(cc2CC1C)OCO3 (configuration not stated) | 3320 nM (active) | –
Cn1cc(C2=C(c3cn(C4CCN(Cc5ccccn5)CC4)c4ccccc34)C(=O)NC2=O)c2ccccc21 | 18700 nM (active) | –
CC(C)CC(N(C)C)C1(c2ccc(Cl)cc2)CCC1 (configuration not stated) | – | 110% (inactive)
C=C(C)[C@H]1Cc2c(ccc3c2O[C@@H]2COc4cc(OC)c(OC)cc4[C@@H]2C3=O)O1 | 296 nM (active) | –
COc1ccc(C(CN(C)C)C2(O)CCCCC2)cc1 (configuration not stated) | – | 123% (inactive)
Cc1cccc(C)c1NC(=O)CN1CCCC1=O | – | 94% (inactive)
N[C@@H](Cc1ccc(N(CCCl)CCCl)cc1)C(=O)O | 3720 nM (active) | –
CN(C)[C@@H]1C(=O)C(C(N)=O)=C(O)[C@@]2(O)C(=O)C3=C(O)c4c(O)cccc4[C@@](C)(O)[C@H]3C[C@@H]12 | – | 117% (inactive)
CN1CCN(C(=O)O[C@H]2c3nccnc3C(=O)N2c2ccc(Cl)cn2)CC1 | – | 134% (inactive)
O=C1CC[C@@]2(O)[C@H]3Cc4ccc(O)c5c4[C@@]2(CCN3CC2CC2)[C@H]1O5 | – | 134% (inactive)
CCCC(C)(COC(N)=O)COC(=O)NC(C)C (configuration not stated) | – | 97.8% (inactive)
C[C@@H]1[C@@H](CC(C[C@H]2O[C@@H]3O[C@]4(C)CC[C@@H]5[C@H](C)CC[C@@H]([C@H]2C)[C@@]35OO4)C[S+](=O)([O-])c2ccc(COC(=O)N(C)C)cc2)O[C@@H]2O[C@]3(C)CC[C@H]4[C@H](C)CC[C@@H]1[C@@]24OO3 (some centres not stated) | 187 nM (active) | –
COc1ccc(C(=O)c2c(C)n(CCN3CCOCC3)c3ccccc23)cc1 | – | 111% (inactive)
COC[C@H]1OC(=O)c2coc3c2[C@@]1(C)C1=C(C3=O)C2CCC(=O)[C@@]2(C)C[C@H]1OC(C)=O (some centres not stated) | 14800 nM (active) | –
CN(C)CCc1ccc(O)cc1 | – | 117% (inactive)
CNCC(O)c1ccc(O)cc1 (configuration not stated) | – | 99.9% (inactive)
Cc1sc2c(c1C)C(c1ccc(Cl)cc1)=N[C@@H](CC(=O)OC(C)(C)C)c1nnc(C)n1-2 | 52.6 nM (active) | –
C[C@@H]1[C@@H](C(=O)C[C@H]2O[C@@H]3O[C@]4(C)CC[C@@H]5[C@H](C)CC[C@@H]([C@H]2C)[C@@]35OO4)O[C@@H]2O[C@]3(C)CC[C@H]4[C@H](C)CC[C@@H]1[C@@]24OO3 | 166 nM (active) | –
C[C@@H]1O[C@@H](O[C@H]2C[C@@H](O)[C@]3(CO)[C@H]4[C@H](O)C[C@]5(C)[C@@H](C6=CC(=O)OC6)CC[C@]5(O)[C@@H]4CC[C@]3(O)C2)[C@H](O)[C@H](O)[C@H]1O | 18.7 nM (active) | –
CC1=C2C[C@@H]3[C@@H](CC=C4C[C@@H](O)CC[C@@]43C)[C@@H]2CC[C@]12O[C@H]1C[C@H](C)CN[C@H]1[C@H]2C | – | 134% (inactive)
COC[C@@H](NC(C)=O)C(=O)NCc1ccccc1 | – | 88% (inactive)
O=C(O)C(=O)c1cn(Cc2ccccc2)c2ccc(-c3ccc(OC(F)(F)F)cc3)cc12 | – | 141% (inactive)
CC(O)(CS(=O)(=O)c1ccc(F)cc1)C(=O)Nc1ccc(C#N)c(C(F)(F)F)c1 (configuration not stated) | 2350 nM (active) | –
